Source: PubChem BioAssay (NCATS)
Results filed as inconclusive are left out. A call without a number means that no potency is given here. A number with no mark means an inactive call. The source made the active and inactive calls. Calls come from the whole dose curve; as a rule, active = well fitted curve in the direction sought with a large enough effect; inconclusive = small, poorly fitted or top-dose-only effect, or another doubt; inactive = no such curve, though single readings can be large; an effect the other way counts as inactive or inconclusive.

Key:
[1] = target: Rap guanine nucleotide exchange factor 3 (Homo sapiens) (UniProt O95398); test: Confirmatory qHTS for antagonist of cAMP-regulated guanine nucleotide exchange factor 3 (EPAC1) (AID 1645880); note: nearly all actives have a fitted effect of over 55% in size; note: potency is the fitted concentration of half-maximal effect
Chain of Rap guanine nucleotide exchange factor 3 (Homo sapiens) (O95398 whole entry, looked up): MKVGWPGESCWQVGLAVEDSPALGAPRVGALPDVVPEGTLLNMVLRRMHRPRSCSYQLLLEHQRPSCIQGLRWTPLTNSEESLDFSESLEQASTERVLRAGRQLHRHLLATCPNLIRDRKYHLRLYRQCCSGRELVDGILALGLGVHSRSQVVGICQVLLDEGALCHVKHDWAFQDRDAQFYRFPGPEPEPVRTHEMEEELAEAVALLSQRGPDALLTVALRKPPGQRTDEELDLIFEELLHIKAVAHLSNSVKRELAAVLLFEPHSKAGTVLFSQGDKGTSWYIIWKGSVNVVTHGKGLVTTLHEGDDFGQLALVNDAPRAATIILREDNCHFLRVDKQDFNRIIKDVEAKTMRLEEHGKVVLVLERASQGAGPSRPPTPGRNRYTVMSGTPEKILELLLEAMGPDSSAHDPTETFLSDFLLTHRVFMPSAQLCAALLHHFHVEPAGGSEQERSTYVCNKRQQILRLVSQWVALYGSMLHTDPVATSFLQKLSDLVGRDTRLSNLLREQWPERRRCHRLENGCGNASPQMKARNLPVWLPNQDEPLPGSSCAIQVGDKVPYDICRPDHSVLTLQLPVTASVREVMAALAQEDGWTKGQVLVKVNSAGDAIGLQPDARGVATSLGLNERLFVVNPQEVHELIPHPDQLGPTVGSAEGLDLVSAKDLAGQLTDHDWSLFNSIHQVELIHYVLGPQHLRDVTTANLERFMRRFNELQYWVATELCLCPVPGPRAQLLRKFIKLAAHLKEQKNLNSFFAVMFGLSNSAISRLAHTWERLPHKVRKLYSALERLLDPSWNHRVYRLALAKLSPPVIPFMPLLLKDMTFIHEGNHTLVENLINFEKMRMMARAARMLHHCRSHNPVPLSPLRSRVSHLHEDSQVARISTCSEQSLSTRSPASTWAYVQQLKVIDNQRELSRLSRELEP
Summary of the method: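 Released BODIPY-GDP fluoresces less than Rap1-bound BODIPY-GDP; the signal is followed at 480/540 nm at 5-min intervals over 30 min, after 5 min at room temperature. Reactions contain 100 nM EPAC1, 250 nM RAP1B-BODIPY-GDP and 50 uM GDP; results are normalized to ATA and DMSO.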

[2] = target: Rap guanine nucleotide exchange factor 3 (Homo sapiens) (UniProt O95398); test: Confirmatory qHTS for agonist of cAMP-regulated guanine nucleotide exchange factor 3 (EPAC1) (AID 1645881);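 note: EPAC1 catalysed release of BODIPY-GDP from Rap1B seen as fluorescence loss; nearly all actives have a fitted effect of over 75% in size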
[3] = target: Rap guanine nucleotide exchange factor 4 (Homo sapiens) (UniProt Q8WZA2); test: Confirmatory qHTS for agonist of cAMP-regulated guanine nucleotide exchange factor 4 (EPAC2) (AID 1645884);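 note: nucleotide exchange releases bodipy-GDP from Rap1 and this lowers its fluorescence; nearly all actives have a fitted effect of over 65% in size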
Chain of Rap guanine nucleotide exchange factor 4 (Homo sapiens) (Q8WZA2 whole entry, looked up): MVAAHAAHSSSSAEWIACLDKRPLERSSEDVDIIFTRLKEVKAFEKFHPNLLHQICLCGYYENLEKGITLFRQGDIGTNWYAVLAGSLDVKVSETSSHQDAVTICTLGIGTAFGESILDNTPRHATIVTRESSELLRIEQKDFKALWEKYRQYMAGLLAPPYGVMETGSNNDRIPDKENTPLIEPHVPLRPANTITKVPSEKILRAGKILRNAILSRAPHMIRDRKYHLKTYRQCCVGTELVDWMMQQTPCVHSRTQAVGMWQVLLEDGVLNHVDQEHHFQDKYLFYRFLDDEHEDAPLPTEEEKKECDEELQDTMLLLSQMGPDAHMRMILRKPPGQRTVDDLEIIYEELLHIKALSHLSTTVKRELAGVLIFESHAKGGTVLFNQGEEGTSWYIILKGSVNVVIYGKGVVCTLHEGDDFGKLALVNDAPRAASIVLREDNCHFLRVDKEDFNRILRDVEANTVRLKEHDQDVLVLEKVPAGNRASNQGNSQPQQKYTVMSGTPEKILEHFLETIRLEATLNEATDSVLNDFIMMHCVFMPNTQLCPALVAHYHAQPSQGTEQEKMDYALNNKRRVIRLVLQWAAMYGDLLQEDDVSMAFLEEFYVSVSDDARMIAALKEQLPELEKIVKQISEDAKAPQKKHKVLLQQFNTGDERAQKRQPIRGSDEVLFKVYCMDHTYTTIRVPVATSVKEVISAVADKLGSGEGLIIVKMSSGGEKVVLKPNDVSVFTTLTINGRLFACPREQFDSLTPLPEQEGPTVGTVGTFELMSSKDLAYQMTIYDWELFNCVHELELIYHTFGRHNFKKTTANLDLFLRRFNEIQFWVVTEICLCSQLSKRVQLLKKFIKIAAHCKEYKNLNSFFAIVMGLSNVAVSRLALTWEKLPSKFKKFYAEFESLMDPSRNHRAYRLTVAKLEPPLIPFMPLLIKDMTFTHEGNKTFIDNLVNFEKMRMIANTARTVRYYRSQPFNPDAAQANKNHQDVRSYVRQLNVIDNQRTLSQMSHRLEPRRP

[4] = target: Rap guanine nucleotide exchange factor 4 (Homo sapiens) (UniProt Q8WZA2); test: Confirmatory qHTS for antagonist of cAMP-regulated guanine nucleotide exchange factor 4 (EPAC2) (AID 1645885); note: nearly all actives have a fitted effect of over 25% in size; note: potency is the fitted concentration of half-maximal effect
[5] = target: Rap guanine nucleotide exchange factor 3 (Homo sapiens) (UniProt O95398); test: Counterscreen qHTS for antagonist of cAMP-regulated guanine nucleotide exchange factor 3 (EPAC1) (AID 1645888)
Summary of the method: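 Measured: fluorescence of BODIPY-GDP bound to Rap1B, which falls as exchange proceeds. Conditions include 50 uM competing GDP, 5 and 30 min reads, and a later cAMP challenge for antagonist detection.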

| SMILES | Potency [1] | Potency [2] | Potency [3] | outcome [4] | Potency [5] | activation [3] | Potency [4] | activity change, negative = inhibition [5] |
| --- | --- | --- | --- | --- | --- | --- | --- | --- |
| CCOC(=O)c1cc2c(=O)n3ccccc3nc2n(Cc2ccco2)c1=NC(=O)c1ccc(Br)cc1 | 75.7 µM (active) | inactive | inactive | inactive [at 12.7 µM] | inactive | – | – | – |
| Cc1nn(CSc2c(F)c(F)c(F)c(F)c2F)c(C)c1[N+](=O)[O-] | inactive | inactive | – | – | – | 0.798% [at 17.1 µM, percent relative to cAMP agonist control] | inactive | -18.4% [at 30.8 µM] |
| O=S(=O)(NCc1ccco1)c1ccc(Cl)cc1Cl | inactive | inactive | – | – | – | 3.78% [at 17.1 µM, percent relative to cAMP agonist control] | inactive | -9.1% [at 30.8 µM] |
| C=CCn1c(NC(=O)c2ccccc2Cl)c(C#N)c2nc3ccccc3nc21 | 35.5 µM (active) | inactive | – | – | – | -3.42% [at 17.1 µM, percent relative to cAMP agonist control] | 3.01 µM (active) | -7.8% [at 30.8 µM] |
| O=C(/C=C/c1ccccc1)c1cc(Br)ccc(=O)c1O | 12 µM (active) | inactive | inactive | – | inactive | – | inactive | – |
| CCc1ccc(S(=O)(=O)/N=C2\C=C(NS(=O)(=O)c3ccccc3)C(=O)c3ccccc32)cc1 | 19 µM (active) | inactive | inactive | – | inactive | – | inactive | – |
| Nn1cnnc1N/N=C/c1ccc(Cl)c([N+](=O)[O-])c1 | inactive | inactive | inactive | – | inactive | – | inactive | – |
| Cc1ccc(S(=O)(=O)Nc2cc(=O)[nH]c(SCC(=O)Nc3cccc(C)c3)n2)cc1 | inactive | inactive | – | – | – | 4.73% [at 17.1 µM, percent relative to cAMP agonist control] | inactive | -4.46% [at 30.8 µM] |
| CCc1nc2c(OCc3ccc(C#N)cc3)cccn2c1N(C)C(=O)c1ccc(C)cc1 | inactive | inactive | inactive | – | inactive | – | 19 µM (active) | – |
| COc1ccc2cc3[n+](cc2c1O)CCc1cc2c(cc1-3)OCO2 | 19 µM (active) | inactive | inactive | – | inactive | – | inactive | – |
| COc1ccc(C(Sc2ccccc2)c2ccccc2)cc1OC (stereo not given) | inactive | inactive | inactive | – | inactive | – | 21.3 µM (active) | – |
| CC(=O)c1sc(NC(=O)c2c(F)cccc2F)nc1C | inactive | inactive | inactive | – | inactive | – | inactive | – |
| Cc1ccc(NC(=O)C2CCCN2S(=O)(=O)c2cccc3nsnc23)c(Br)c1 (stereo not given) | inactive | inactive | inactive | inactive [at 12.7 µM] | inactive | – | – | – |
| CCN1C(=O)/C(=C/c2ccc(N3CCCC3)cc2)NC1=S | inactive | inactive | – | – | – | 1.83% [at 17.1 µM, percent relative to cAMP agonist control] | inactive | 97.9% [at 30.8 µM] |
| COC(=O)[C@@H]1C[C@@H](c2ccccc2)[C@H](C)C1(C)C | inactive | inactive | inactive | – | inactive | – | inactive | – |
| Cc1ccc2c(c1)c1c3n2CCN(C(=O)C2CC2)C3CCC1 (stereo not given) | inactive | inactive | inactive | – | inactive | – | 75.7 µM (active) | – |
| O=C(CCCC(=O)Nc1cccnc1)Nc1cccnc1 | inactive | inactive | inactive | – | inactive | – | inactive | – |
| COC(=O)c1ccc(CNC(=O)/C=C/[C@H]2O[C@@H](n3cc(C)c(=O)[nH]c3=O)C[C@@H]2O)cc1 | inactive | inactive | inactive | – | inactive | – | inactive | – |
| CCOC(=O)c1ccccc1-c1csc(NS(=O)(=O)c2ccc(Cl)cc2)n1 | 31.6 µM (active) | inactive | – | – | – | 4% [at 17.1 µM, percent relative to cAMP agonist control] | inactive | -28.7% [at 30.8 µM] |
| O=S1(=O)CCO[C@H]2Cc3ccccc3[C@H]2N1Cc1ccc(Cl)cc1 | inactive | inactive | – | – | – | -2.47% [at 17.1 µM, percent relative to cAMP agonist control] | inactive | -21.2% [at 30.8 µM] |
| Cc1ccc(N(Cc2cccs2)C(=O)c2ccccc2)cc1 | inactive | inactive | inactive | – | inactive | – | inactive | – |
| CCCN1CCN(S(=O)(=O)c2ccc3c(c2)NC(=O)C(C)C(=O)N3)CC1 (stereo not given) | inactive | inactive | inactive | – | inactive | – | inactive | – |
| Cc1ccc(S(=O)(=O)CC(=O)N(CCCN(C)C)c2nc3ccc(C)cc3s2)cc1 | inactive | inactive | inactive | – | inactive | – | inactive | – |
| CC(=O)Nc1ccc(NC(=O)CCC(=O)OCC(=O)c2ccc(C)c([N+](=O)[O-])c2)cc1 | inactive | inactive | inactive | – | inactive | – | inactive | – |
